# Measurements published in PubChem BioAssay.
# Calls of active or inactive are those of the source.
# Columns and labels:
# [1] = small molecules captured by biotinylated probe aFSTL3 – biochemical, small-molecule microarray, fluorescence 635/667, stem cell growth factor project, primary screen (AID 1064); details: higher = more signal;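 also: measures binding of the biotinylated anti-FSTL3 antibody to printed compounds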
# [2] = binders from COS7 lysate, DM2A8 probe, primary screen, torsin A project, cell lysate, small-molecule microarray, fluorescence 635/667 (AID 1065); details: higher = more signal, COS7 lysate expressing mutant human TOR1A
# [3] = small molecules captured by biotinylated probe aFGF2 – biochemical, small-molecule microarray, fluorescence 635/667, stem cell growth factor project, primary screen (AID 1067); details: higher = more signal;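 also: measures binding of biotinylated aFGF2 protein to printed compounds on slides; z-score merges feature fluorescence and signal-to-noise across triplicate slides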
# [4] = small molecules captured by biotinylated probe aFGF10 – biochemical, small-molecule microarray, fluorescence 635/667, stem cell growth factor project, primary screen (AID 1071); details: higher = more signal;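 also: score merges 667 nm spot intensity and signal to noise from triplicate slides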
# [5] = biological target: Neurogenic locus notch homolog protein 2 (Homo sapiens) (UniProt Q04721); test: small molecules binding Notch2 protein – biochemical, small-molecule microarray, 635 nm fluorescence, stem cell growth factors, primary screen (AID 1073); details: higher = more signal
# [6] = biological target: Pro-neuregulin-1, membrane-bound isoform (Homo sapiens) (UniProt Q02297); test: small molecules binding neuregulin-1 protein – biochemical, small-molecule microarray, fluorescence 635/667, psychiatric disease protein project, primary screen (AID 1075); details: NRG1 binding, 635 nm fluorescence, higher = more signal;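 also: score combines 667 nm spot fluorescence with signal to noise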
# [7] = tested on: Neuregulin-1 EGF-like domain; test: small molecules binding NRG1 EGF domain – biochemical, small-molecule microarray, 635 nm fluorescence, primary screen (AID 1081); details: higher = more signal;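 also: binding of the protein to compounds printed on small-molecule microarray slides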
# [8] = FRG1 expression reporter modulators in myotubes – cell-based, C2C12 myotubes, firefly/Renilla luciferase, luminescence, FRG1 inhibition for FSHD, primary screen (AID 1084); details: FRG1 promoter luciferase, higher = more signal, called active from +8 up or from −8 down
# [9] = small molecules captured by biotinylated probe aFST – biochemical, small-molecule microarray, fluorescence 635/667, stem cell growth factor project, primary screen (AID 1086); details: higher = more signal;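 also: score merges 667 nm fluorescence with signal-to-noise of each printed compound spot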
# [10] = binders of probe aHhip on microarray, primary screen, stem cell growth factor project, biochemical, small-molecule microarray, fluorescence 635/667 (AID 1087); details: higher = more signal;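 also: score merges spot fluorescence at 667nm with spot signal to noise ratio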
# Chain of Neurogenic locus notch homolog protein 2 (Homo sapiens) (Q04721 whole entry, looked up, canonical isoform): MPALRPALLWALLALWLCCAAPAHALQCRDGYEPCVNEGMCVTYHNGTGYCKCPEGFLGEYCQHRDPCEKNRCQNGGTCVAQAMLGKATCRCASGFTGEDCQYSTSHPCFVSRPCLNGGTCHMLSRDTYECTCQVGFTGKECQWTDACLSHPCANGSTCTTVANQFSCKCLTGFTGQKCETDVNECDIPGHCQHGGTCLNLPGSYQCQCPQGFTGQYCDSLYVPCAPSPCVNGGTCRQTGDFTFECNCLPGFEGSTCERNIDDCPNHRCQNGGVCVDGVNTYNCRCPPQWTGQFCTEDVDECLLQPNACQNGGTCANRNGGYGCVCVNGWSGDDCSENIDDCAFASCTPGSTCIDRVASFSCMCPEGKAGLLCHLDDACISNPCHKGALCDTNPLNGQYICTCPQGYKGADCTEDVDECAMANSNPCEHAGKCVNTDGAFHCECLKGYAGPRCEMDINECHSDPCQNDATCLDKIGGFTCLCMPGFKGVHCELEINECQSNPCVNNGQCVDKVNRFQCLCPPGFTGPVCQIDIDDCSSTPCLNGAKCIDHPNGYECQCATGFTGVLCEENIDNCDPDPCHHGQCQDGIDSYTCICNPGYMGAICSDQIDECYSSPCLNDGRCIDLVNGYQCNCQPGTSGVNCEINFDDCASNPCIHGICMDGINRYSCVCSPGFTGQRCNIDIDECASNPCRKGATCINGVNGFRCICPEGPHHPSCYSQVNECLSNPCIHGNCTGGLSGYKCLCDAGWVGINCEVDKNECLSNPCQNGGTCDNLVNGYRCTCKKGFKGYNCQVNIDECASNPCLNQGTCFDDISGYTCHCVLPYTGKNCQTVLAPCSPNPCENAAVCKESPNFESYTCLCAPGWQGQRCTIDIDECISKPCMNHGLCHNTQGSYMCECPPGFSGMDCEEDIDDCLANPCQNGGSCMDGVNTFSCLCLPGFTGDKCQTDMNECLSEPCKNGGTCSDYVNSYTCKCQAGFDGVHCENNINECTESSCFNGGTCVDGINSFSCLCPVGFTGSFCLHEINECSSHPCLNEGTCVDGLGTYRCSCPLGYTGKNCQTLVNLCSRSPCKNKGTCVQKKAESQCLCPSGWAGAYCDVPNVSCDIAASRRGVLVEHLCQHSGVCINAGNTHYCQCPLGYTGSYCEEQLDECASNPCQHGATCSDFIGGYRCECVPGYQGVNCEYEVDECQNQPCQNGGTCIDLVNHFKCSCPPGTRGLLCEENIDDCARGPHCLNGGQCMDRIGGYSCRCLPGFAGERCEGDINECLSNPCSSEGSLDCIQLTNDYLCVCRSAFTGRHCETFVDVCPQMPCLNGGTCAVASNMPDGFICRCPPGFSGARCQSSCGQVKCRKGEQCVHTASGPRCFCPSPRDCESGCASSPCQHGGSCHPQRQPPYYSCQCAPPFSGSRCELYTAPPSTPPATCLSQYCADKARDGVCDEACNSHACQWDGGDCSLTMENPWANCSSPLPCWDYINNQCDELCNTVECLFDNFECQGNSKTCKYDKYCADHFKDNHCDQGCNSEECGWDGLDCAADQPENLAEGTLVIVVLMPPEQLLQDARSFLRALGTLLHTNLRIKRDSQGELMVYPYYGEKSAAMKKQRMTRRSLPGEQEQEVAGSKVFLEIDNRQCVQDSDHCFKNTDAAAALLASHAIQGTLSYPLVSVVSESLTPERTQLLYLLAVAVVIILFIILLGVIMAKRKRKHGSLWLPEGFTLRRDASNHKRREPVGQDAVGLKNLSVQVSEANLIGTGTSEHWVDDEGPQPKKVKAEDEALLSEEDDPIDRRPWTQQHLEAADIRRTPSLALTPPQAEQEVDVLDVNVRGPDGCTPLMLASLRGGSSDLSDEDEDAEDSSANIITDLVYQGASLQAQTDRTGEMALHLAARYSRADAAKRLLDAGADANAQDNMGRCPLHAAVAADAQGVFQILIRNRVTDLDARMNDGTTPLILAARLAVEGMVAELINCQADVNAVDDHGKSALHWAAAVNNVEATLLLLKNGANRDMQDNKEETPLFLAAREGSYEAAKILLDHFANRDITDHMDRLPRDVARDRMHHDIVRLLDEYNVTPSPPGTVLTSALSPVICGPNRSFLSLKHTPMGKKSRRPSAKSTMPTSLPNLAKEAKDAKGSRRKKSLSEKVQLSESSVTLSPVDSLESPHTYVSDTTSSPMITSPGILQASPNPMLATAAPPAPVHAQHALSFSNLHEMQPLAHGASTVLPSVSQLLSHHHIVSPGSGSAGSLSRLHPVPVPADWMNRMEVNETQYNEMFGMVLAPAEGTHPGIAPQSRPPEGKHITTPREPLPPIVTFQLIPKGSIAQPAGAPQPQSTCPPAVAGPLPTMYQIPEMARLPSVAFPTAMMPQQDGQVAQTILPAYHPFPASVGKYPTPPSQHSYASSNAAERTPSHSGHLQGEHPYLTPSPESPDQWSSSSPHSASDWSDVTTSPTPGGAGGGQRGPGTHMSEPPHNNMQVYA
# Chain of Pro-neuregulin-1, membrane-bound isoform (Homo sapiens) (Q02297 whole entry, looked up, the tested form may be a part, canonical isoform): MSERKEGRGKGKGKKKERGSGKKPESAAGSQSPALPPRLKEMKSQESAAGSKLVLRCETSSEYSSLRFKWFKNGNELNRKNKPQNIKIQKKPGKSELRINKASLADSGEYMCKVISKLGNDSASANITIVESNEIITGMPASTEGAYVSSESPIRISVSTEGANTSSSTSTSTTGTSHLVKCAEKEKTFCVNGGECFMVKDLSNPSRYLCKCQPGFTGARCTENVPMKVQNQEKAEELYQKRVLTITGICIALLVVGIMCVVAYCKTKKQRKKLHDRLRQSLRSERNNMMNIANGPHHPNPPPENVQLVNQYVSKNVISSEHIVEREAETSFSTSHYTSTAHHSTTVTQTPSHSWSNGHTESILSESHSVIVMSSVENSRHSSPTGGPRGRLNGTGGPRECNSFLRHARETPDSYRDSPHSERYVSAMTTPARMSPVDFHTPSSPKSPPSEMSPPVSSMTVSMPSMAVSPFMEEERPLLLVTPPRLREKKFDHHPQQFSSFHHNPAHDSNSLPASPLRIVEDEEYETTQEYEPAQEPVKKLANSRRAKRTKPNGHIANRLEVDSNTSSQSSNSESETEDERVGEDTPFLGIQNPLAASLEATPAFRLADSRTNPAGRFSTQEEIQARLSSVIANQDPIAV
SMILES,composite z-score [1],composite z-score [2],composite z-score [3],composite z-score [4],composite z-score [5],composite z-score [6],composite z-score [7],z-score [8],composite z-score [9],composite z-score [10]
CCC(CC)C(O)C1C=CC2C(=O)N(c3ccccc3)C(=O)C2N1Nc1ccccc1 (stereo not given),0.525,0.814,0.21,0.974,1.62,1.94,1.27,-1.31 (inactive),1.42,-0.216
[N-]=[N+]=NCc1ccccc1[C@@H]1OC(c2ccc(OCCCO)cc2)=N[C@]1(CCS(=O)(=O)c1ccccc1)C(N)=O,0.339,0.852,0.175,0.647,1.33,2.06,1.34,1.81 (inactive),1.71,-0.165
C=CCNC(=O)[C@@H]1[C@H]2C(=O)O[C@H](c3ccccc3)[C@H](c3ccccc3)N2[C@H](c2ccc(OCCO)cc2)[C@@]12C(=O)N(C(=O)OCCOC)c1ccc(C#CCNC(N)=O)cc12,0.204,0.672,-0.0502,0.399,1.25,0.748,1.1,0.635 (inactive),0.798,-0.0994
CC1CC/C=C\[C@H]2OC34C=CCN(Cc5ccccc5)C(=O)[C@H]3N(C(C)CO)C(=O)[C@@H]4C2C(=O)O1 (stereo not given in full),-0.504,-0.33,-0.138,0.0852,-0.257,-0.771,1.44,0.251 (inactive),-0.021,-0.0672
O=C1OCC=C[C@H]2OC34C=CCN(Cn5nnc6ccccc65)C(=O)[C@H]3N(CCCCCO)C(=O)[C@@H]4[C@@H]12 (stereo not given in full),0.4,-0.629,-0.0069,-0.138,-0.637,2.53,1.16,-0.564 (inactive),-0.779,-0.396
O=C1OCCC=C[C@H]2OC34C=CCN(c5ccc(Cl)cc5)C(=O)[C@H]3N(CCCO)C(=O)[C@@H]4C12 (stereo not given in full),0.189,-0.771,-0.104,-0.144,-0.678,-0.602,-0.366,0.923 (inactive),-0.155,-0.236
COc1ccc([Si](C)(C)[C@@H]2[C@@H](CCO)O[C@]3(C(=O)N(Cc4cccc(N5CCOC5=O)c4)c4ccccc43)[C@H]2C)cc1,0.0806,0.229,-0.0704,0.289,1.03,0.775,0.953,-1.65 (inactive),0.0855,-0.156
O=C1O[C@H](c2ccccc2)[C@H](c2ccccc2)N2[C@H]1[C@@H](C(=O)NC[C@H](O)c1ccccc1)[C@]1(C(=O)Nc3ccc(C#CC4=CCCCC4)cc31)[C@H]2c1ccccc1OCCO,0.185,0.463,0.0637,0.496,0.908,0.298,1.07,-0.341 (inactive),0.599,-0.0645
C=CC[C@@]1(C(=O)N2CCCCC2)N=C(c2ccc(OCCCO)cc2)O[C@@H]1c1ccccc1N=[N+]=[N-],0.292,-0.0912,-0.0198,0.555,1.55,1.4,1.23,-0.546 (inactive),0.833,-0.0618
CS(=O)(=O)CCOC(=O)C1=CC(CCCO)=CC(C2CC2)N(Cc2cc3c(cc2Br)OCO3)C=C1C(=O)OCCS(C)(=O)=O (stereo not given),-0.0672,0.702,-0.0752,0.142,0.6,1.88,1.2,-0.517 (inactive),0.114,-0.0754
CN(C)CCCCCCNC(=O)[C@@H]1C[C@@H]2C(=O)N3CCC[C@H]3C(=O)N2[C@@H]1c1ccc(O)cc1,0.675,1.9,0.0923,1.18,0.697,0.543,1.35,1.53 (inactive),0.886,0.124
COc1ccccc1CN1C(=O)c2ccccc2[C@@]2(Cc3ccccc3N(CCCN(C)C)C2=O)[C@@H]1c1ccc(CO)cc1,-0.302,-0.252,-0.0396,-0.0231,0.137,-0.141,0.0968,0.0544 (inactive),-0.201,-0.0645
O=C1O[C@H](c2ccccc2)[C@H](c2ccccc2)N2[C@H]1[C@@H](C(=O)N1CCN(c3ncccn3)CC1)[C@]1(C(=O)Nc3ccc(C#CC4=CCCCC4)cc31)[C@H]2c1ccccc1OCCO,-0.218,0.337,0.009,0.548,1.25,0.694,1.26,-0.342 (inactive),0.239,0.0139
C=C(C)[C@@H]1CC=C(C(O)C2C=CC3C(=O)NC(=O)C3N2Nc2ccc(Cl)cc2Cl)CC1 (stereo not given in full),0.917,0.403,0.0095,0.117,1.42,1.35,0.953,1.3 (inactive),1.2,-0.0645
CCCCC(=C=CC[C@@H](O)c1cccc(OCCO)c1)C[C@@H](O)c1ccccn1,-0.528,0.775,-0.0771,0.702,0.0548,0.23,1.12,1.36 (inactive),0.381,-0.0618
O=C(NC1CC1)[C@@H]1c2ccccc2C(=O)N(C2Cc3ccccc3C2)[C@H]1c1ccc(CO)cc1,-0.549,0.847,-0.0618,0.139,1.01,0.639,0.807,-0.838 (inactive),0.325,1.38
O=C(CS)NCCCCCNC(=O)[C@@H]1C[C@@H]2C(=O)NCC(=O)N2[C@@H]1c1ccc(O)cc1,-0.0188,0.654,-0.11,0.0152,-0.966,0.317,1.39,0.111 (inactive),-0.155,-0.0003
NC(=O)[C@@]1(Cc2ccccc2)N=C(c2ccc(OCCCO)cc2)O[C@H]1c1ccccc1,0.264,-0.154,-0.0891,0.501,1.08,1.45,0.994,-2.16 (inactive),0.182,-0.189
C=CCOC(=O)[C@H]1[C@@H]2C(=O)O[C@@H](c3ccccc3)[C@@H](c3ccccc3)N2[C@@H](c2ccc(OCCOC(=O)[C@H]3C[C@H]4C(=O)N[C@@H](CCCCN(C)C)C(=O)N4[C@H]3c3cccc(OCCO)c3)cc2)[C@]12C(=O)Nc1ccc(I)cc12,-0.756,0.67,-0.0659,0.527,0.914,0.605,1.3,0.0721 (inactive),0.405,-0.179
CCN(CC)c1ccc(N2CC=CC34O[C@@H]5C=CCOC(=O)[C@@H]5[C@H]3C(=O)N(CCCCCCO)[C@@H]4C2=O)cc1 (stereo not given in full),0.52,0.19,-0.167,-0.631,-0.489,1.87,1.46,-0.766 (inactive),-0.263,-0.0296
C#CCOc1ccc(C[C@@H](C(=O)OC)N(CC#C)[C@@H](/C=C/C2CC2)[C@H](O)Cc2ccccc2)cc1,0.282,-1,-0.198,-0.207,-1.12,-0.294,-0.0146,-4.34 (inactive),-0.353,-0.0994
Cc1ccc(C2C3C(=O)CC4C(=O)N(c5ccccc5)C(=O)C4C3CN2S(=O)(=O)c2ccc(C)cc2)cc1 (stereo not given),0.469,0.204,0.292,0.59,1.57,1.25,1.32,0.0035 (inactive),1.58,0.365
CC(C)(C)OC(=O)CC[C@]1(C(=O)NCCN2CCOCC2)COC(c2ccc(OCCCO)cc2)=N1,-0.254,0.883,0.0569,0.691,0.361,1.33,1.41,-0.783 (inactive),0.519,0.0623
COc1ccc(C(O)C2C=CC3C(=O)N(C)C(=O)C3N2NC(=O)OC(C)(C)C)c2ccccc12 (stereo not given),0.152,-0.129,-0.0107,0.669,1.62,1.81,0.937,-1.35 (inactive),1.37,0.0881
OCC1C=C(/C=C/c2ccccc2)CN1Cc1ccccc1Br (stereo not given),-0.337,0.422,0.0619,0.979,1.42,0.808,0.331,-1.8 (inactive),0.379,-0.136
COC(=O)[C@@]1(Cc2ccc(OC)cc2)[C@H]2c3cc(C(=O)N4CCCC4)n(CCc4ccc(O)c(O)c4)c3C[C@H]2CN1C(=O)c1ccccc1,1.65,0.269,0.0215,0.0359,1.33,2.26,1.11,2.61 (inactive),0.939,-0.156
C=CCN1Cc2ccccc2[C@@H]2OC(c3ccc(OCCCO)cc3)=N[C@]2(CCS(=O)(=O)c2ccccc2)C1=O,0.189,0.263,-0.04,0.345,1.55,0.721,1.24,-3.43 (inactive),0.804,-0.191
C=C(CCCC)/C(=C/C[C@@H](OC(C)=O)c1cccc(OCCO)c1)c1cnc2ccccc2c1,-0.0295,0.314,-0.0015,0.0122,0.249,0.122,0.274,-0.269 (inactive),0.219,0.235
COc1ccc(CCNC(=O)[C@@]2(c3ccc([N+](=O)[O-])cc3)CC(=O)N(CC34CC5CC(CC(C5)C3)C4)[C@@H]2c2ccc(CO)cc2I)cc1,-0.235,1,0.0569,0.377,0.6,1.09,1.2,-1.64 (inactive),-0.0217,-0.446
